The source made the active and inactive calls. The calls were made as follows: active = hit-call score of the fitted dose curve at least 0.9, where 1 is the maximum; inactive = score below 0.9.

What all share (settings): mRNA level, 48 h; actives raise or lower the signal
Read-out in assay [1]: Caspase-3 (Homo sapiens) (UniProt P42574)
Kind of assay: LTEA_HepaRG_CASP3: Life Technologies and Expression Analysis (LTEA) Assay for cysteine-aspartic acid protease (CASP3) using HepaRG (AID 2283477). Summed up:
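Transcript-level assay: CASP3 mRNA in human HepaRG after 48 h treatment, eight half-log concentrations from 100 uM in 0.5% DMSO, quantified by qRT-PCR.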

Read-out in assay [2]: Cytochrome P450 (CYP1A2), CYP1A2 (gene 1544)
In words: LTEA_HepaRG_CYP1A2: Life Technologies and Expression Analysis (LTEA) Assay for Cytochrome P450 (CYP1A2) using HepaRG (AID 2283479). Summed up:
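In duplicate wells, HepaRG cultures maintained in 0.5% DMSO were treated 48 h across an 8-point, half-log series topping at 100 uM; phenobarbital (1 mM) served as induction control. Expression was read by qRT-PCR.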

Read-out in assay [3]: cysteine-aspartic acid protease (CASP8), CASP8 (gene 841)
In words: LTEA_HepaRG_CASP8: Life Technologies and Expression Analysis (LTEA) Assay for cysteine-aspartic acid protease (CASP8) using HepaRG (AID 2283480). Summed up:
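Differentiated HepaRG cells in serum-free induction medium, 48 h exposure, eight-point half-log series from 100 uM in 0.5% DMSO, duplicates. CASP8 mRNA by qRT-PCR, normalized to ACTB, GAPDH, POLR2A; bidirectional fit versus DMSO.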

Read-out in assay [4]: Cytochrome P450 (CYP2B6), CYP2B6 (gene 1555)
Kind of assay: LTEA_HepaRG_CYP2B6: Life Technologies and Expression Analysis (LTEA) Assay for Cytochrome P450 (CYP2B6) using HepaRG (AID 2283481). Summed up: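 Human HepaRG, 48 h dosing, 0.5% DMSO vehicle, top dose 100 uM. CYP2B6 transcript by qRT-PCR, housekeeping-normalized, bidirectional curve fit.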

Read-out in assay [5]: Cytochrome P450 2C19 (Homo sapiens) (UniProt P33261)
In words: LTEA_HepaRG_CYP2C19: Life Technologies and Expression Analysis (LTEA) Assay for CYP2C19 using HepaRG (AID 2283482). Summed up:
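Endpoint: CYP2C19 mRNA change, bidirectional fit vs 0.5% DMSO. Cells: HepaRG, 48 h exposure, eight-point series topping at 100 uM. Quantitation: qRT-PCR normalized to ACTB, GAPDH, POLR2A.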

Read-out in assay [6]: CYP2C8 (gene 1558)
Kind of assay: LTEA_HepaRG_CYP2C8: Life Technologies and Expression Analysis (LTEA) Assay for CYP2C8 using HepaRG (AID 2283483). Summed up:
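Differentiated HepaRG cells in serum-free induction medium exposed 48 h in duplicate to 8 half-log concentrations from 100 uM in 0.5% DMSO. CYP2C8 mRNA by qRT-PCR normalized to ACTB, GAPDH, POLR2A; bidirectional fit versus DMSO.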

Read-out in assay [7]: CYP2C9 (gene 1559)
Kind of assay: LTEA_HepaRG_CYP2C9: Life Technologies and Expression Analysis (LTEA) Assay for CYP2C9 using HepaRG (AID 2283484). Summed up:
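Differentiated human HepaRG cells in serum-free induction medium were exposed 48 h to chemicals in 8-point half-log series from 100 uM (0.5% DMSO), in duplicate. CYP2C9 mRNA was measured by qRT-PCR, normalized to ACTB/GAPDH/POLR2A, with bidirectional fitting versus DMSO.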

Read-out in assay [8]: CYP2E1 (gene 1571)
Kind of assay: LTEA_HepaRG_CYP2E1: Life Technologies and Expression Analysis (LTEA) Assay for CYP2E1 using HepaRG (AID 2283485). Summed up:
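Differentiated HepaRG cells were treated in duplicate for 48 h with chemicals in 0.5% DMSO, from 100 uM downward in half-log dilutions. RNA was then analysed by qRT-PCR for CYP2E1 induction or loss.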

Read-out in assay [9]: CYP4A11 (gene 1579)
In words: LTEA_HepaRG_CYP4A11: Life Technologies and Expression Analysis (LTEA) Assay for CYP4A11 using HepaRG (AID 2283486). Summed up: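 Human hepatic HepaRG cultures receive duplicate 48 h exposures across a concentration-response series topping at 100 uM. Expression changes in CYP4A11 are measured by qRT-PCR relative to DMSO controls.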

Read-out in assay [10]: Cytochrome P450 3A4 (Homo sapiens) (UniProt P08684)
In words: LTEA_HepaRG_CYP3A4: Life Technologies and Expression Analysis (LTEA) Assay for CYP3A4 using HepaRG (AID 2283487). Summed up:
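HepaRG, 48 h exposure, 8-pt CRC from 100 uM (half-log), 0.5% DMSO, duplicates; serum-free induction medium. Readout: CYP3A4 mRNA, qRT-PCR, ACTB/GAPDH/POLR2A normalization. Bidirectional fit vs DMSO.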

Read-out in assay [11]: DNA damage-inducible transcript 3 (DDIT3), DDIT3 (gene 1649)
Kind of assay: LTEA_HepaRG_DDIT3: Life Technologies and Expression Analysis (LTEA) Assay for DNA damage-inducible transcript 3 (DDIT3) using HepaRG (AID 2283488). Summed up: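 Changes in DDIT3 transcript, in either direction relative to 0.5% DMSO vehicle, were quantified by TaqMan qRT-PCR after 48 h chemical exposure of HepaRG cells at 8 concentrations, maximum 100 uM.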

Read-out in assay [12]: Pro-epidermal growth factor (Homo sapiens) (UniProt P01133)
In words: LTEA_HepaRG_EGF: Life Technologies and Expression Analysis (LTEA) Assay for Epidermal growth factor (EGF) using HepaRG (AID 2283489). Summed up: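 Concentration-response mRNA assay: HepaRG cells dosed 48 h (max 100 uM, 0.5% DMSO), EGF measured by qRT-PCR and normalized to ACTB/GAPDH/POLR2A.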

Read-out in assay [13]: Early growth response protein 1 (EGR1) transcription factor, EGR1 (gene 1958)
Kind of assay: LTEA_HepaRG_EGR1: Life Technologies and Expression Analysis (LTEA) Assay for Early growth response protein 1 (EGR1) transcription factor using HepaRG (AID 2283490). Summed up:
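Differentiated HepaRG cells in serum-free induction medium exposed 48 hours, duplicate, to 8 half-log concentrations up to 100 uM in 0.5% DMSO. EGR1 mRNA measured by TaqMan qRT-PCR, normalized to ACTB, GAPDH, POLR2A; bidirectional fit versus DMSO.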

Read-out in assay [14]: Ezrin (EZR), EZR (gene 7430)
In words: LTEA_HepaRG_EZR: Life Technologies and Expression Analysis (LTEA) Assay for Ezrin (EZR) using HepaRG (AID 2283491). Summed up:
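Read-out is EZR transcript level by qRT-PCR, normalized to three housekeeping genes and fitted bidirectionally against the DMSO control. Human HepaRG cells received test chemicals for 48 h at eight half-log concentrations up to 100 uM in 0.5% DMSO.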

Read-out in assay [15]: Cytochrome P450 3A7 (Homo sapiens) (UniProt P24462)
In words: LTEA_HepaRG_CYP3A7: Life Technologies and Expression Analysis (LTEA) Assay for CYP3A7 using HepaRG (AID 2283492). Summed up: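 qRT-PCR of CYP3A7 in HepaRG lysates after 48 h treatment; concentration-response (8 points, max 100 uM) analysed bidirectionally relative to 0.5% DMSO controls.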

Read-out in assay [16]: CYP3A5 (gene 1577)
In words: LTEA_HepaRG_CYP3A5: Life Technologies and Expression Analysis (LTEA) Assay for CYP3A5 using HepaRG (AID 2283493). Summed up: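 mRNA induction or loss of CYP3A5 assessed in HepaRG after 48 h dosing, 100 uM top concentration, duplicate wells; TaqMan qRT-PCR with ACTB, GAPDH, POLR2A normalization; 0.5% DMSO as negative control.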

Read-out in assay [17]: Fatty Acid-Binding Protein 1 (FABP1), FABP1 (gene 2168)
In words: LTEA_HepaRG_FABP1: Life Technologies and Expression Analysis (LTEA) Assay for Fatty Acid-Binding Protein 1 (FABP1) using HepaRG (AID 2283494). Summed up: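 Differentiated human HepaRG cells exposed 48 h in serum-free induction medium to eight half-log concentrations up to 100 uM (0.5% DMSO), duplicate. FABP1 mRNA by qRT-PCR, normalised to ACTB, GAPDH, POLR2A; bidirectional fitting against DMSO.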

Read-out in assay [18]: Cytochrome P450 4A22 (Homo sapiens) (UniProt Q5TCH4)
Kind of assay: LTEA_HepaRG_CYP4A22: Life Technologies and Expression Analysis (LTEA) Assay for Cytochrome P450 4A22 (CYP4A22) using HepaRG (AID 2283495). Summed up: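 Concentration-response (8 points, max 100 uM, 0.5% DMSO) in human HepaRG liver cells after 48 h exposure. CYP4A22 mRNA by TaqMan qRT-PCR with housekeeping-gene normalization.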

Read-out in assay [19]: Cytochrome P450 7A1 (Homo sapiens) (UniProt P22680)
In words: LTEA_HepaRG_CYP7A1: Life Technologies and Expression Analysis (LTEA) Assay for Cytochrome P450 7A1 (CYP7A1) using HepaRG (AID 2283496). Summed up:
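Gene expression endpoint in human HepaRG liver cells treated for 48 h with test chemicals (up to 100 uM, 0.5% DMSO). Values come from bidirectional concentration-response fitting versus DMSO.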

Read-out in assay [20]: Cytochrome P450 (CYP24A1), CYP24A1 (gene 1591)
Kind of assay: LTEA_HepaRG_CYP24A1: Life Technologies and Expression Analysis (LTEA) Assay for Cytochrome P450 (CYP24A1) using HepaRG (AID 2283478). Summed up: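 Gene expression of CYP24A1 by TaqMan qRT-PCR in HepaRG after 48 h treatment, highest concentration 100 uM; activity fitted in both directions relative to DMSO vehicle.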

Sequence of Cytochrome P450 3A4 (Homo sapiens) (P08684 whole entry, looked up): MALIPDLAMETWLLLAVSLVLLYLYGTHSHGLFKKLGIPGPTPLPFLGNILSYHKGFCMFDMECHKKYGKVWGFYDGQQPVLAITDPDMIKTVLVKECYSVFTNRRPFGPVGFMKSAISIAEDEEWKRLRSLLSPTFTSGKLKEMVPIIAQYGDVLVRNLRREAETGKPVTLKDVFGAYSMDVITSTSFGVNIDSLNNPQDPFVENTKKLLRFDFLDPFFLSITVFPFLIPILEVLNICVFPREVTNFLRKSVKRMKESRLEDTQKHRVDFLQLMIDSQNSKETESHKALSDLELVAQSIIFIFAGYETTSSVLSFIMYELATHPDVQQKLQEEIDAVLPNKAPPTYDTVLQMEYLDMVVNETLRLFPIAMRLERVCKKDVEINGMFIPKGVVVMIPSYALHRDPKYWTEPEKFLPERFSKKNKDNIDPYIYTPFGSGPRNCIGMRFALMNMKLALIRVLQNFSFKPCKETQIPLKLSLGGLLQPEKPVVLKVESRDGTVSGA
Sequence of Cytochrome P450 2C19 (Homo sapiens) (P33261 whole entry, looked up): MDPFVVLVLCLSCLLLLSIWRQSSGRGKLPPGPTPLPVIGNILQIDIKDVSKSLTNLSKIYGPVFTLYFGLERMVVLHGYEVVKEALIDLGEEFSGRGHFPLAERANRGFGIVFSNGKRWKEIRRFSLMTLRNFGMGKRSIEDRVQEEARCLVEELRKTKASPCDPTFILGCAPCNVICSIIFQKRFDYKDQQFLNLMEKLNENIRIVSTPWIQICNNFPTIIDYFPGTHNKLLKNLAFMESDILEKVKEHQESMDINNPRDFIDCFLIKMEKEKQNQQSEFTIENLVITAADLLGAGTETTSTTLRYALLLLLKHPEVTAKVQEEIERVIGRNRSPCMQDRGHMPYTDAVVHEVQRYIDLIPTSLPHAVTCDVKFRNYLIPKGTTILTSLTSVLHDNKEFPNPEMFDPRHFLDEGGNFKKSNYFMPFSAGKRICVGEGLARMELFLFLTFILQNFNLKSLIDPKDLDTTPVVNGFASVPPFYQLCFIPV
Sequence of Cytochrome P450 3A7 (Homo sapiens) (P24462 whole entry, looked up): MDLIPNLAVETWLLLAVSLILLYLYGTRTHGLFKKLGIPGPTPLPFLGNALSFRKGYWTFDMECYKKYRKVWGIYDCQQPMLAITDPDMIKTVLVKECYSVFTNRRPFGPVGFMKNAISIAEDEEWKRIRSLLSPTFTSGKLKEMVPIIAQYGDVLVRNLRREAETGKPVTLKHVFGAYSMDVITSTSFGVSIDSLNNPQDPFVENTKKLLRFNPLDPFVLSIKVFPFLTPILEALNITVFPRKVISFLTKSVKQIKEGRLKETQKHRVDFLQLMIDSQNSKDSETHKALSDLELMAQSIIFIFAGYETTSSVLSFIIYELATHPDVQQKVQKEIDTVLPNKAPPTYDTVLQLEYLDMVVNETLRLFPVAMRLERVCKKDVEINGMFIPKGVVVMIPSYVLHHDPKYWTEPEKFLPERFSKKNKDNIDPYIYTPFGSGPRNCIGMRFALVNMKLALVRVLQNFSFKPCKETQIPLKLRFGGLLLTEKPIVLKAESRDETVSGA
Sequence of Caspase-3 (Homo sapiens) (P42574 whole entry, looked up): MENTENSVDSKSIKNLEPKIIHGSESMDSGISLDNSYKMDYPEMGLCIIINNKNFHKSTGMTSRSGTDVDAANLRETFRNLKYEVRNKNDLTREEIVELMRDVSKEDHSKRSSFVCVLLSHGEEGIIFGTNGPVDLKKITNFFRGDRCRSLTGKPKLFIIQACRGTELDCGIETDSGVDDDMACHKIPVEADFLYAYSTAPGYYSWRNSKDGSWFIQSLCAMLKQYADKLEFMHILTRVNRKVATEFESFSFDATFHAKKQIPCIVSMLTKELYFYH

For `Cc1cc(=O)[nH]c(=S)[nH]1`, the result in [1], in assay [3], in [4], in assay [5], in assay [6] and in assay [7] was inactive. The call in assay [8], in [9], in assay [10], in assay [11], in [12] and in assay [13] was inactive. The call in assay [14], in assay [15], in assay [16], in assay [17], in assay [18] and in [19] was inactive. Also, the AC50 (in general, the concentration at which the activity in the assay is half-maximal) in [2] was 50 µM (active).

Consider `C=CCOC(=O)c1ccccc1C(=O)OCC=C`, for which the molecule was called inactive in [1], in [2], in assay [3], in assay [4], in assay [5] and in assay [6]. Moreover, the molecule was classed as inactive in assay [7], in assay [8], in [9], in assay [10], in assay [11] and in [12]. Further, the molecule was classed as inactive in [13], in [14], in [15], in [16], in assay [17] and in assay [18]. Further, the outcome in assay [19] was inactive.

Regarding `Cc1cc(NC(=O)C(=O)O)cc(C)c1Oc1ccc(O)c2c1CCC2`, the call in assay [1], in [20], in assay [3], in [6], in assay [7] and in assay [11] was inactive. Moreover, the call in assay [12] and in assay [13] was inactive. The AC50 in assay [2] was 0.00228 µM (active); in assay [4], 3.16 nM (active); in assay [5], 618 nM (active); in [8], 1.2 µM (active); in assay [9] it was 5.89 nM (active); in assay [10], 13.8 µM (active). The AC50 is 52.2 nM (active) in assay [15]; 97.3 nM (active) in assay [16]; 27.9 nM (active) in assay [17]; 30.7 nM (active) in [18]; 229 nM (active) in assay [19].

(Values after PubChem BioAssay (EPA / NIEHS).)
